In PubChem BioAssay AID652104 (National Center for Advancing Translational Sciences (NCATS), 2013) one finds Potency and growth rescue (activation) data, which are given here for 62 molecules.

The campaign covered roughly 410,000 compounds. About 7,200 (1.8%) were called active. Where a call stands in place of a potency, no number is given. Not shown: some 7% with an inconclusive outcome. For the sample, actives were picked, then their nearest neighbours and some compounds at random. A number with no mark means an inactive call. Calls follow the shape of the dose curve; as a rule, active = well fitted activation curve with a large enough effect; inconclusive = small, poorly fitted or top-dose-only effect, or another doubt; inactive = no such curve, though single readings can be large or run the other way.
Potency is read from the fitted curve at half-maximal effect.

The nature of the assay: qHTS of TDP-43 Inhibitors. Also: nearly all actives have a fitted effect of over 50% in size. As to conditions: TDP-43 expressing yeast growth rescue, BacTiter-Glo, 24 h; series mostly up to 46.1 µM. In outline:
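Growth rescue of TDP-43-toxic yeast measured as ATP luminescence (BacTiter-Glo). Cells grown to mid-log in raffinose, induced in galactose at OD600=0.02, exposed to compound 24 hr at 30 deg C.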
In general terms: qHTS replaces the single test concentration by a dilution series.
In the case of `Cc1ccc(C)c(Cn2c(C(=O)O)c(CNCc3cccs3)c3ccccc32)c1`, the Potency result is “inactive”.

For the molecule `CCN(C(=O)C1CCCN(c2nc(-c3ccc(OC)cc3)no2)C1)c1ccc(OC)cc1` (configuration not stated), the Potency was 22.4 µM (active).

As for `COc1ccc(NC(=O)CN(C)C(=O)c2ccc(NC3CC3)c([N+](=O)[O-])c2)cc1`, the Potency result is “inactive”.

Regarding `COc1ccc(N2CCN(C(=O)CCSCc3ccccc3F)CC2)cc1`, the Potency entry is “inactive”.

As for `O=C(CSc1n[nH]c(-c2ccccc2)n1)N1CCCCC1`, the Potency result was “inactive”.

`CCN1CCN(Cc2c(O)ccc3oc(C)c(C(=O)Nc4ccc(C)cc4C)c23)CC1`: the Potency entry was “inactive”.

For the molecule `CCOC1CCCCC1NS(=O)(=O)c1ccc(Cl)cc1` (configuration not stated), the Potency entry was “inactive”.

As to `CC1=C[C@H]2Cc3cc(C)cc(C)c3S(=O)(=O)[C@@H]2C=C1`, the Potency was 15.8 µM (active).

As to `COc1cc(C(=O)NC(=S)NCc2ccco2)cc(OC)c1OC`, the Potency result was “inactive”.

For the molecule `CCc1ccc(C2C(C(=O)Nc3ccccc3)=C(C)Nc3c(C(=O)Nc4ccc(C)cc4)cnn32)cc1` (configuration not stated), the Potency result was “inactive”.

For `COc1ccc2c(C)c(CCC(=O)NCc3ccc(OC)c(OC)c3)c(=O)oc2c1`, the Potency result is “inactive”.

For the molecule `Cn1c(=O)c2[nH]c(NCC3CCCO3)nc2n(-c2ccccc2)c1=O` (configuration not stated), the Potency result is “inactive”.

Consider `COc1ccc(CCN2C(=O)c3oc4cc(C)cc(C)c4c(=O)c3C2c2ccccc2F)cc1OC` (configuration not stated), for which the Potency result is “inactive”.

Turning to `CCCNC(=O)C1(C)CCN1C(=O)C1(c2ccccc2)CC1` (configuration not stated), the Potency result was “inactive”.

For the molecule `COc1ccccc1N1CCN(CCCCOc2ccc(F)cc2)CC1`, the Potency entry was “inactive”.

Regarding `CCc1cccc(-n2nnc(-c3nsc(NC(=O)c4ccc(C)cc4)n3)c2C)c1`, the Potency entry is “inactive”.

`Cc1ccccc1CNC(=O)CSc1nnc(C)c2c(C)n(-c3ccccc3)nc12`: the Potency entry is “inactive”.

On to `CCCCC(CC)CNC(=O)C1CCN(S(=O)(=O)c2cccc3nsnc23)CC1` (configuration not stated), for which the Potency result was “inactive”.

`COc1ccc(C2(Nc3cccc(F)c3)C(=O)c3ccccc3C2=O)cc1`: the Potency result is “inactive”.

For `CCOc1ccccc1C(=O)NC1(C(F)(F)F)NC(=O)N(CCc2ccc(OC)c(OC)c2)C1=O` (configuration not stated), the Potency entry was “inactive”.

Take `COC(=O)c1cc2occc2n1Cc1nc(-c2ccc(C)cc2)oc1C`: the Potency entry was “inactive”.

As to `CCCN1CCN(CCCNC(=O)c2cnn(-c3ccc(C)cc3)c2-n2cccc2)CC1`, the Potency result was “inactive”.

For `CC(C)(C)c1ccc(Oc2ccc(N)cc2)cc1`, the Potency is 35.5 µM (active).

As for `Cn1nc(-c2ccccc2)c(-c2ccccc2)c(C(=O)Nc2ccc(S(N)(=O)=O)cc2)c1=O`, the Potency entry is “inactive”.

With `COc1ccccc1CN(C)C(=O)c1cc2ccccc2o1`, the Potency entry was “inactive”.

Turning to `CN(O)C(=S)c1ccccc1`, the Potency is 3.55 µM (active).

Take `COc1cc(CNC(=O)c2cc3n(n2)CCCN(Cc2cccc(F)c2)C3=O)cc(OC)c1OC`: the Potency result is “inactive”.

Turning to `CC(C)NC(=O)C1CCC(Cn2c(=O)c3sccc3n(Cc3ccc(F)cc3)c2=O)CC1` (configuration not stated), the Potency entry is “inactive”.

With `Cc1ccc(Cl)cc1N1CCN(C(=O)c2cn(C)c3ccc(S(=O)(=O)N(C)C4CCCCC4)cc3c2=O)CC1`, the Potency result is “inactive”.

With `C=Cc1ccc(Cn2c(C(=O)OC)cc3sc(C)cc32)cc1`, the Potency result is “inactive”.

Consider `CCCc1c(-c2ccccc2F)ncn1Cc1ccccc1OC`, for which the Potency entry is “inactive”.

Consider `COc1ccc(CN2CC(C(=O)NC3CCCCC3)CC2=O)cc1` (configuration not stated), for which the Potency entry was “inactive”.

Consider `Cc1ccc(OCC(=O)Nc2ccc(Cl)c(-c3nc4ccccc4[nH]3)c2)cc1C`, for which the Potency is 22.4 µM (active).

Take `Cc1ccc(-c2cc(C(=O)Oc3ccccc3Cl)no2)cc1C`: the Potency entry was “inactive”.

`O=C(CCSc1ccccc1)N1CCN(c2ccccc2F)CC1`: the growth rescue (activation) was -9.85% [at 9.22 µM].

On to `Cc1cccc(NC(=O)c2ccc(F)c(S(=O)(=O)N(C)C3CCCCC3)c2)c1`, for which the Potency entry is “inactive”.

Consider `Cc1nn(CC(=O)N2CCN(c3cccc(C(F)(F)F)c3)CC2)c(=O)c2cc3sccc3n12`, for which the Potency result was “inactive”.

For `COC(=O)c1sc2ncccc2c1-n1c(C)ccc1C`, the Potency result is “inactive”.

For `CC(=O)N1c2ccccc2CC1C(=O)N1CCN(c2ccc(F)cc2)CC1` (configuration not stated), the Potency entry was “inactive”.

Take `COc1ccc(CN2CN(C3CCCC3)CSC2=S)cc1`: the Potency was 15.8 µM (active).

Take `O=C(COC(=O)/C=C/c1ccc2c(c1)OCO2)NC1CCS(=O)(=O)C1` (configuration not stated): the Potency entry was “inactive”.

In the case of `Cc1ccc(-n2ncc3c(Nc4cccc(C(=O)O)c4)ncnc32)cc1`, the Potency result is “inactive”.

`N/C(=N\OC(=O)Cc1ccccc1[N+](=O)[O-])c1ccc(Br)cc1`: the Potency is 15.8 µM (active).

On to `Cc1ccc(-c2ccc(/C=C(\C#N)C(N)=S)o2)c([N+](=O)[O-])c1`, for which the Potency was 22.4 µM (active).

Turning to `COc1ccc(-c2cc3c(c4c2ccn4C)C2CCC3C2)cn1` (configuration not stated), the Potency is 20 µM (active).

Turning to `Cc1ccccc1C(=O)Nc1nnc(S(=O)(=O)N(C)c2ccc(Cl)cc2)s1`, the Potency entry is “inactive”.

For `O=S(=O)(c1ccc(Br)c2ccccc12)N1CCOCC1`, the Potency was 14.1 µM (active).

With `CCCC(=O)Nc1cc2nn(-c3ccccc3)nc2cc1C`, the Potency result is “inactive”.

Take `CCOC(=O)c1ccc(CSc2nnc3cc(C)c4ccccc4n23)cc1`: the Potency is 22.4 µM (active).

For the molecule `COc1ccc(C2=NC(c3ccncc3)=Nc3ccc(Br)cc3N2)cc1`, the Potency entry is “inactive”.

In the case of `O=C(CN1CCSc2ccccc21)N1CCN(c2ccccc2)CC1`, the Potency result was “inactive”.

`COC[C@@H]1NS(=O)(=O)c2ccc(Br)cc2O[C@H]1c1ccccc1`: the Potency entry is “inactive”.

Regarding `Cn1c(=O)c2c(n3c4ccccc4nc13)NC(=O)CC2c1cccc(Cl)c1` (configuration not stated), the Potency result was “inactive”.

`CCCNC(=O)C1CCC(Cn2c(=O)c3sccc3n(Cc3ccccc3F)c2=O)CC1` (configuration not stated): the Potency result was “inactive”.

In the case of `CCOc1ccccc1C(=O)Nc1ccc2c(c1)N(C)C(=O)c1ccccc1S2`, the Potency result is “inactive”.

Regarding `COc1ccc(OCCCn2c(C)nc3cc(C)c(C)cc32)cc1`, the Potency result was “inactive”.

With `CCOc1ccc(OCC)c(NC(=O)c2c(C)nn(-c3ccccc3)c2-n2cccc2)c1`, the Potency result is “inactive”.

As to `CCn1c2ccccc2c2cc(CC(N)=O)ccc21`, the Potency entry was “inactive”.

`CC1CC(=S)Nc2ccccc2N1Cc1ccccc1` (configuration not stated): the Potency was 14.1 µM (active).

Take `CCOc1ccccc1NC(=O)CN1CCCN(Cc2cccc(Cl)c2)S1(=O)=O`: the Potency result was “inactive”.

As to `CCOC(=O)c1c(NC(=O)Cc2coc3ccc(CC)cc23)sc2c1CCC2`, the Potency entry is “inactive”.

Turning to `Cc1ccc(-c2nc(COC(=O)c3c(C)noc3C)cs2)cc1`, the Potency result was “inactive”.
